Among the data in PubChem BioAssay AID651739 (Broad Institute, 2012) are inhibition values, retold here.

The campaign covered roughly 5,600 compounds. About 4,100 (73%) were called active. Roughly 4% stayed inconclusive and do not appear here. So high a share suggests a set chosen from earlier hits. Only a sample is shown. Values without a mark were called inactive.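 Rule for the calls: active = mean replicate inhibition above about 95% and at least 55% of replicates individually reaching it (limit read from the data); inconclusive = only one of the two criteria is met; inactive = neither criterion is met.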

The test is described as follows: T. cruzi intracellular proliferation inhibitors, confirmation, cell-based, NIH3T3 host, beta-gal parasite, luminescence, cherry-pick (AID 651739). As to conditions: T. cruzi beta-gal in NIH3T3, GalScreen luminescence, 90 h; at 8.35 µM; active compounds read high.
On to `COc1ccc(-c2ccc([C@H]3[C@H]4CN(C(=O)c5ccc6c(c5)OCO6)CCCCN4[C@H]3CO)cc2)cc1`, for which the inhibition is 106% (active).
As to `CCc1cnc(N2[C@H](C#N)[C@H](c3ccc(C4=CCCC4)cc3)[C@@H]2CO)s1`, the inhibition is 106% (active).
The figure for `C[C@H](CO)N1C[C@H](C)[C@@H](CN(C)Cc2ccc(-c3ccccc3)cc2)Oc2ccc(NC(=O)CCC(F)(F)F)cc2CC1=O` is 92.4%; for `COc1ccc(NC(=O)N(C)C[C@@H]2Oc3c(NC(=O)NC4CCCCC4)cccc3C(=O)N([C@@H](C)CO)C[C@@H]2C)cc1` it is 51.2%.
For the molecule `C[C@@H]1CN([C@@H](C)CO)C(=O)c2cc(NC(=O)Nc3cccc4ccccc34)ccc2O[C@H]1CN(C)Cc1ccc(Oc2ccccc2)cc1`, the inhibition is 103% (active).
Consider `C[C@@H]1CCCCO[C@H](CN(C)S(=O)(=O)c2ccc(F)cc2)[C@H](C)CN([C@@H](C)CO)C(=O)c2cc(NS(=O)(=O)c3ccccc3)ccc2O1`, for which the inhibition is 109% (active).
On to `CCC(=O)N1CCCCN2[C@H](C1)[C@@H](c1ccc(-c3ccc(F)cc3)cc1)[C@@H]2CO`, for which the inhibition was 60.2%.
To `COc1ccccc1NC(=O)N1CCCCN2[C@H](C1)[C@H](c1ccc(-c3ccccc3)cc1)[C@@H]2CO` belongs 109% (active).
As to `O=S(=O)(Cc1ccccc1)N1CCCCN2[C@@H](CO)[C@H](c3ccc(-c4cccnc4)cc3)[C@@H]2C1`, the inhibition is 97.7% (active).
To `CC(C)CC#Cc1ccc2c(c1)O[C@H](CN(C)Cc1cccnc1)[C@H](C)CN([C@@H](C)CO)S2(=O)=O` belongs 98.7% (active); to `C[C@H](CO)N1C[C@H](C)[C@H](CN(C)Cc2cccnc2)Oc2cc(C#CC3CCCC3)ccc2S1(=O)=O`, 108% (active); to `C[C@H](O)C#Cc1ccc([C@H]2[C@H]3CN(S(=O)(=O)Cc4ccccc4)CCCCN3[C@H]2CO)cc1`, 72.1%.
As to `C[C@H](CO)N1C[C@H](C)[C@H](CN(C)Cc2ccc(C(F)(F)F)cc2)OCCCC[C@H](C)Oc2ccc(NS(=O)(=O)c3ccc(Cl)cc3)cc2C1=O`, the inhibition is 91.8%.
Take `C[C@@H]1CN([C@H](C)CO)S(=O)(=O)c2ccc(C#CC3CCCC3)cc2O[C@@H]1CN(C)Cc1cccnc1`: the inhibition is 98.8% (active).
The figure for `C[C@H]1CN([C@@H](C)CO)S(=O)(=O)c2ccc(C#Cc3cccc(F)c3)cc2O[C@@H]1CN(C)S(=O)(=O)c1cn(C)cn1` is 102% (active); for `O=C(Nc1ccccc1F)N1CCCCN2[C@H](CO)[C@@H](c3ccc(-c4cccnc4)cc3)[C@H]2C1` it is 61.1%; for `C[C@@H]1CN([C@H](C)CO)C(=O)c2cc(/C=C/c3ccccc3)cnc2O[C@@H]1CN(C)Cc1ccncc1` it is 86.1%.
In the case of `O=C(C1CCC1)N1CCCCN2[C@H](CO)[C@H](c3ccc(-c4cccc(F)c4)cc3)[C@@H]2C1`, the inhibition is 109% (active).
To `C[C@H](CO)N1C[C@H](C)[C@H](CN(C)S(=O)(=O)c2ccc(F)cc2)OCCCC[C@H](C)Oc2ccc(NS(=O)(=O)c3ccc(Cl)cc3)cc2C1=O` belongs 92.1%; to `CC(=O)NC[C@@H]1[C@@H](c2ccc(-c3ccccc3F)cc2)[C@@H](CO)N1C(=O)C1CC1`, 15.9%; to `C[C@H]1CCCCO[C@H](CN(C)Cc2ccccc2)[C@@H](C)CN([C@@H](C)CO)C(=O)c2cc(NC(=O)c3ccccc3)ccc2O1`, 113% (active).
The figure for `C[C@H](CO)N1C[C@H](C)[C@@H](CN(C)Cc2ccncc2)Oc2cc(Br)ccc2S1(=O)=O` is 95.7% (active); for `O=C(CN1CCOCC1)N1CCCCN2[C@@H](CO)[C@H](c3ccc(/C=C/c4ccccc4)cc3)[C@@H]2C1` it is 99.6% (active).
To `Cc1ccc(S(=O)(=O)N(C)C[C@@H]2OCCCC[C@@H](C)Oc3ccc(NS(=O)(=O)c4ccc(F)cc4)cc3C(=O)N([C@H](C)CO)C[C@H]2C)cc1` belongs 97.7% (active); to `C[C@@H]1CN([C@H](C)CO)S(=O)(=O)c2ccc(C3=CCCC3)cc2O[C@H]1CN(C)Cc1ccccc1F`, 99.3% (active).
Turning to `C[C@H](CO)N1C[C@H](C)[C@H](CN(C)Cc2ccc(C(F)(F)F)cc2)Oc2ccc(NS(=O)(=O)c3ccc(Cl)cc3)cc2C1=O`, the inhibition is 106% (active).
The figure for `O=S(=O)(c1ccccc1)N1CC[C@@H]2[C@H]1c1cc(C#Cc3cccc(F)c3)ccc1N[C@@H]2CO` is 97.6% (active); for `C[C@@H]1CN([C@H](C)CO)C(=O)c2cc(NC(=O)Nc3ccc(F)cc3)ccc2O[C@@H](C)CCCCO[C@@H]1CN(C)CC1CCCCC1` it is 90.7%.
As for `N#C[C@@H]1[C@@H](c2ccccc2)[C@@H](CO)N1C(=O)Cc1ccccc1`, the inhibition was 78.3%.
To `CCCN(C)C[C@@H]1Oc2cc(C#Cc3ccc(F)cc3)ccc2S(=O)(=O)N([C@H](C)CO)C[C@H]1C` belongs 108% (active); to `O=C(Nc1ccc(-c2ccccc2)cc1)[C@H]1[C@H](CO)[C@H]2Cn3c(cccc3=O)[C@H]2N1CC1CC1`, 101% (active); to `C[C@@H]1CN([C@@H](C)CO)S(=O)(=O)c2ccc(C#CCN(C)C)cc2O[C@H]1CN(C)C(=O)C1CC1`, 110% (active).
`CC(C)CC#Cc1ccc2c(c1)O[C@H](CN(C)Cc1ccccc1F)[C@@H](C)CN([C@@H](C)CO)S2(=O)=O`: the inhibition was 96.7% (active).
The figure for `CC(C)(O)C#Cc1ccc([C@@H]2[C@H](CO)N3CCCCN(C(=O)c4cccc(F)c4)C[C@@H]23)cc1` is 76.7%; for `COc1cccc(S(=O)(=O)N2CCCCN3[C@H](C2)[C@H](c2ccc(C#CC(C)C)cc2)[C@@H]3CO)c1` it is 102% (active).
The figure for `N#C[C@H]1[C@@H](c2ccc(C3=CCCCC3)cc2)[C@@H](CO)N1C(=O)NC1CCCCC1` is 105% (active); for `COc1ccc(NC(=O)N(C)C[C@@H]2OCCCC[C@@H](C)Oc3ccc(NS(=O)(=O)c4ccc(Cl)cc4)cc3C(=O)N([C@H](C)CO)C[C@H]2C)cc1` it is 104% (active).
The figure for `Cc1ccccc1S(=O)(=O)N1CC[C@H]2[C@H](CO)Nc3ccc(-c4cccc(F)c4)cc3[C@H]21` is 105% (active); for `C[C@@H]1CN([C@H](C)CO)C(=O)Cc2cc(NC(=O)Cc3ccccc3)ccc2O[C@H]1CN(C)Cc1ccc(Oc2ccccc2)cc1` it is 112% (active).

What is called inhibition is the relative decrease from the control value, in per cent.
